Screens: PubChem, National Center for Advancing Translational Sciences (NCATS)
Sfp PPTase inh – Sfp phosphopantetheinyl transferase inhibition | Q9F4F7 | Biochemical Sfp PPTase activity, qHTS | Potency, µM, without a hit: largest response in the series, negative = inhibition, most hits filed as inhibitors | 310,000 compounds, 3.5% hits | AID 1490;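 further: the enzyme is Sfp with the accession as filed and its product quenches rhodamine fluorescence; potency means the concentration at half of the fitted maximal effect; 0% = enzyme reaction without inhibitor and -100% = no enzyme wells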
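Compounds were incubated with enzyme (final 15 nM) for 15 min at room temperature before substrate addition started the reaction. Fluorescence at 525 nm excitation, 598 nm emission was recorded immediately and after 30 minutes.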
Tau ThT inhib – tau fibrillization inhibition (ThT binding); P10636; recombinant tau K18 P301L, heparin-induced fibrillization, ThT fluorescence; Potency, µM (series often up to 57.4 µM), for the others: at the top dose activity, negative = inhibition, hits mostly inhibitors; 270,000 compounds, 2.1% hits; further: potency means the concentration at half of the fitted maximal effect; nearly all actives have a fitted effect of over 55% in size
Target sequence (P10636 561-689 P618L limits assumed): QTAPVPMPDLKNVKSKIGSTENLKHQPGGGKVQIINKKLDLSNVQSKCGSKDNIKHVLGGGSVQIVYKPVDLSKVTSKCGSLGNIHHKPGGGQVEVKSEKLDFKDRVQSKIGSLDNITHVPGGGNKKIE
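Aggregation was driven by heparin (20 uM final) acting on recombinant tau […] bearing P301L in 100 mM sodium acetate pH 7; fibrils were detected with Thioflavin T.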
FBPA coupling cs – inhibits coupling enzyme system, counter-screen for aldolase hits; AID 2472; 290,000 compounds, 0.67% hits; activity change, negative = inhibition, % at 58.2 µM, hits read low; coupling enzyme system counterscreen, AmpLite Red fluorescence; in the data active means activity change below about -30%
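Compounds tested against the coupling enzymes alone at 57.5 uM final; readout was AmpLite Red fluorescence (525/598 nm) after 20 min at RT.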
Tau fluor counter – counter-screen for tau fibril formation inhibitors; tau K18 P301L (four-repeat tau fragment) Alexa594 fluorescence, heparin fibrillization; Potency, µM (top dose mostly 57.7 µM), without a hit: at the top dose activity change, negative = decrease; 280,000 compounds, 0.93% hits; AID 1463; further: potency means the concentration at half of the fitted maximal effect; nearly all actives have a fitted effect of over 55% in size
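Human K18 P301L tau (15 uM unlabeled plus 0.24 uM Alexa 594-labeled, final) in 100 mM sodium acetate pH 7 was mixed with compound and 20 uM heparin and incubated 6 hr at 37 C.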
Tau fibril FP – tau fibrillization inhibition (FP); AID 1468; Potency, µM (doses to about 57.7 µM), without a hit: at the highest dose activity, negative = inhibition, actives largely listed as inhibitors; 280,000 compounds, 0.39% hits; K18 P301L tau heparin fibrillization, Alexa594 FP, 6 h; further: potency means the concentration at half of the fitted maximal effect; nearly all actives have a fitted effect of over 55% in size
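FP of Alexa 594-tau after heparin (20 uM) induction. Substrate: human K18 P301L, 15 uM unlabeled, 0.24 uM labeled. Buffer 100 mM sodium acetate pH 7. 6 hr, 37 C.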
Active calls of the source: *; u = inconclusive; x = not tested or not shown; [ ] = remark or other dose. Only some compounds are listed: those with a hit (about 5.2% of all), similar ones and a draw of the others. Unless noted, the call rests on the fitted dose curve; in most records, active means well fitted curve in the direction sought with a large enough effect; inconclusive means small, poorly fitted or top-dose-only effect, or another doubt; inactive means no such curve, though single readings can be large; an effect the other way counts as inactive or inconclusive. Unless noted, on the % scale 0 is the no-effect control and ±100 the full control effect.

SMILES	Sfp PPTase inh	Tau ThT inhib	FBPA coupling cs	Tau fluor counter	Tau fibril FP
S=C(NCc1ccc2[nH]c3c(c2c1)CCCC3)Nc1ccccc1	5%	u	-3	13µM*[quencher]	12%
O=C(Oc1cccnc1)c1ccc([N+](=O)[O-])cc1	-4%	u	1	8.9µM*[quencher]	12%
COc1cc2[nH]c(Cl)c([N+](=O)[O-])c2cc1OC	89µM*	14µM*	-48*	u	u
O=C(O)C(Cc1ccccc1)N1C(=O)/C(=C/C=C/c2ccco2)SC1=S (centres undefined)	40µM*	7.9µM*	1	u	u
CCOC(=O)c1nnc(-c2ccccc2)nc1NCc1ccc(Cl)cc1	50µM*	u	1	-17%	5%
Cc1ccc(NC(=O)CCC(=O)NNC(=S)Nc2ccc(F)cc2)c(C)c1	22%	x	0	x	x
CC(=O)c1cccc(NC(=O)Cn2c(=O)c(CNc3ccc(C)cc3)cc3cc4c(cc32)OCCO4)c1	x	-17%	x	18µM*[quencher]	u
CCCCn1c(-c2csc(C(C)C)c2)n[nH]c1=S	-18%	-18%	2	-7%	6%
Cc1ccc(CSc2nc3ccccc3c(=O)n2CCCC(=O)NCc2ccco2)cc1	25µM*	-2%	3	-10%	-12%
C/C=C\C(=O)Nc1cccc(C2=NOC3(C2)C[C@@H](C(N)=O)N(C(=O)C2(C)CC2)C3)c1 (some centres undefined)	13%	-1%	1	7%	0%
COc1ccc([C@]23Cc4cc(OC)c(OC)cc4C(O2)C2=C(CC4(CCCCC4)OC2=O)O3)cc1	1%	x	0	x	x
O=C(CC1Nc2cccc3cccc(c23)NC1=O)Nc1ccccc1 (centres undefined)	18µM*	9%	-40*	8%	0%
CCCC(=O)Oc1c(Sc2ccc(Cl)cc2)c(C)nn1-c1ccccc1	x	u	x	-28%	-24%
CNc1ccccc(-c2ccc3ccccc3n2)c1=O	56µM*	-14%	-13	1%	3%
O=C(NC(=S)Nc1cccnc1Cl)c1ccc(F)cc1	-24%	x	1	x	x
COc1ccc(/C=C/C(=O)c2ccccc2)cc1COc1ccccc1F	89µM*	-10%	-5	-14%	-2%
CC(NC(=O)c1cccc(NC(=O)c2nsc3ccccc23)c1)c1ccccc1 (centres undefined)	x	5%	x	-29%	-11%
Cc1cccnc1Nc1nc(-c2ccc(O)cc2O)cs1	45µM*	0%	-1	-1%	9%
CCN(CC)CCCNC(=O)CSc1nc(-c2ccc(OC)cc2)cc(C(F)(F)F)n1	x	-2%	x	-4%	-4%
Cc1ccc(/C=C2\C(=N)N3N=C(CC(=O)N4CCOCC4)SC3=NC2=O)o1	4%	x	x	x	x
CCOc1c(O)ccc(/C=C2\SC(=S)NC2=O)c1[N+](=O)[O-]	11µM*	10µM*	-3	u	u
CCCCN(C(=O)NC(=O)Nc1nc2ccc(OC)cc2s1)S(C)(=O)=O	56µM*	5%	1	-10%	-3%
COc1ccccc1/C=C/C=N/NC(=O)c1cc(-c2ccco2)[nH]n1	13µM*	-12%	0	-25%	-14%
CC#CC(=O)Nc1cc2c(Nc3ccc(F)c(Cl)c3)ncnc2cn1	-2%	x	-44*	x	x
COc1cccc(NC(=O)C2CCN(S(=O)(=O)c3c(C)noc3/C=C/c3cccs3)CC2)c1	x	7%	x	u	u
SMILES	Sfp PPTase inh	Tau ThT inhib	FBPA coupling cs	Tau fluor counter	Tau fibril FP
COC(=O)CN1CC(=O)c2ccccc2S1(=O)=O	-8%	x	12	x	x
Cc1ccc(Cn2c(SCC(C)C)nc3c2c(=O)[nH]c(=O)n3C)cc1	35µM*	5%	0	2%	4%
CCN(c1ccccc1)S(=O)(=O)c1ccc(Cl)c(NC(=O)CSc2ncn[nH]2)c1	23%	-2%	5	-22%	0%
CCN(CC)CCOC(=O)c1ccc(N/C=C(/C#N)c2nc(-c3ccc(OC)cc3)cs2)cc1	56µM*	x	0	-14%	11%
N/C(=N\N=C\c1ccc([N+](=O)[O-])cc1)c1nonc1N	4%	x	-1	-19%	3%
CCc1ccc(NC(=O)Cn2cc(S(=O)(=O)N3CCCC3)c(S(=O)(=O)N3CCCC3)c2)cc1	x	3%	x	-12%	-10%
Cc1cc(NS(=O)(=O)c2ccc(Nc3nc(-c4sc(N)nc4C)cs3)cc2)no1	50µM*	20µM*	-11	u	u
CC(C)Cc1nc2ccccc2[nH]1	10%	-3%	1	4%	0%
Cc1cccc(OCCC(=O)NCC(=O)Nc2cccc(C)c2C)c1	17%	1%	-35*	0%	6%
C/C(=N\Nc1ccc(C(=O)O)cc1)c1ccc(Cl)s1	10µM*	x	1	x	x
CN1c2ccsc2C(O)=C(C(=S)Nc2ccccc2)S1(=O)=O	56µM*	u	7	-11%	-10%
COc1ccc(-n2c(=O)c3c(c4cc(OC)ccc4n3C)n(Cc3c(F)cccc3Cl)c2=O)cc1	x	13%	x	6%	4%
CCC(C)(C(=O)NC1CCCC1)N(Cc1cccs1)C(=O)c1ccccn1 (centres undefined)	14%	-3%	-38*	-8%	0%
C#CCn1c(=O)c2c(nc(/C=C/c3cccc(OC)c3)n2C)n(CCCOP(=O)(O)O)c1=O	16%	x	2	x	x
O=C(NCCc1ccccc1)c1ccc(CSc2nc3ccncc3n2Cc2ccccc2)cc1	x	-6%	x	-26%	1%
Cc1nn(S(=O)(=O)c2ccc(C(C)(C)C)cc2)c(C)c1S(=O)(=O)N1CCC(C)CC1	x	3%	x	-1%	1%
COc1cccc(OC)c1OCCNC(C)(C)C	-12%	-5%	-1	0%	-7%
CC1=NN(c2ccccc2)C(=O)/C1=C\N(O)c1ccccc1	-5%	x	-6	x	x
NC(=O)CC(NC(=O)Cc1ccc(Br)cc1)c1ccc(NCCc2ccc(Cl)cc2)c([N+](=O)[O-])c1 (centres undefined)	u	u	0	u	u
CCOC(=O)N1CCC(NC(=O)c2ccc3c(c2)N(Cc2cc(C)ccc2C)C(=O)c2ccccc2S3=O)CC1 (centres undefined)	x	-10%	x	-14%	-4%
Cc1ccc(C(O)(COC(=O)C(C)C)COC(=O)C(C)C)c(O)c1	79µM*	u	-2	-19%	1%
COc1ccccc1CNC(=O)c1ccc2nc(-c3ccccc3)c(-c3ccccc3)nc2c1	x	-1%	x	-22%	-7%
CCOC(=O)c1ccc(-n2c(=S)sc3c(=O)[nH]c(C)nc32)cc1	13µM*	u	5	-9%	-5%
